Source: PubChem BioAssay
HEK293 cAMP ctrl: qHTS Assay for Agonists of the Thyroid Stimulating Hormone Receptor: Activators of Intracellular cAMP Concentrations in Parental HEK 293. parental HEK293 CNG cAMP sensor, membrane potential fluorescence. Potency, µM (series often up to 57.1 µM), inactives show at the highest dose activation, hits mostly activators. hit rate 2.5% among 73,000. AID 938, 2007; note: % of control where 0% means no effect; nearly all actives have a fitted effect of over 55% in size
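Counterscreen for endogenous-receptor signalling: CNG-channel HEK 293 cells report cAMP rise by membrane depolarization. After 60 min dye equilibration with 100 uM RO 20-1724, compounds incubated 30 min before bottom-read fluorescence at 590 nm.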
TSHR ag: qHTS Assay for Agonists of the Thyroid Stimulating Hormone Receptor. Thyrotropin receptor (Homo sapiens), P16473. HEK293-CNG-TSHR cells (CNG channel as cAMP sensor), membrane potential dye, cAMP. Potency, µM (series often up to 57.1 µM), for inactives: at the highest dose activation, hits mostly activators. hit rate 0.48% among 73,000. AID 926, 2007; active = well fitted activation curve with a large enough effect in the main read-out, with a control signal flat, not every such curve was filed as active; inconclusive = small, poorly fitted or top-dose-only effect, or a change in a side signal; inactive = no such curve, though single readings can be large or run the other way; % of control where 0% means no effect;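 note: the control signal comes from parental cells without the receptor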
Target sequence (P16473 whole entry, looked up): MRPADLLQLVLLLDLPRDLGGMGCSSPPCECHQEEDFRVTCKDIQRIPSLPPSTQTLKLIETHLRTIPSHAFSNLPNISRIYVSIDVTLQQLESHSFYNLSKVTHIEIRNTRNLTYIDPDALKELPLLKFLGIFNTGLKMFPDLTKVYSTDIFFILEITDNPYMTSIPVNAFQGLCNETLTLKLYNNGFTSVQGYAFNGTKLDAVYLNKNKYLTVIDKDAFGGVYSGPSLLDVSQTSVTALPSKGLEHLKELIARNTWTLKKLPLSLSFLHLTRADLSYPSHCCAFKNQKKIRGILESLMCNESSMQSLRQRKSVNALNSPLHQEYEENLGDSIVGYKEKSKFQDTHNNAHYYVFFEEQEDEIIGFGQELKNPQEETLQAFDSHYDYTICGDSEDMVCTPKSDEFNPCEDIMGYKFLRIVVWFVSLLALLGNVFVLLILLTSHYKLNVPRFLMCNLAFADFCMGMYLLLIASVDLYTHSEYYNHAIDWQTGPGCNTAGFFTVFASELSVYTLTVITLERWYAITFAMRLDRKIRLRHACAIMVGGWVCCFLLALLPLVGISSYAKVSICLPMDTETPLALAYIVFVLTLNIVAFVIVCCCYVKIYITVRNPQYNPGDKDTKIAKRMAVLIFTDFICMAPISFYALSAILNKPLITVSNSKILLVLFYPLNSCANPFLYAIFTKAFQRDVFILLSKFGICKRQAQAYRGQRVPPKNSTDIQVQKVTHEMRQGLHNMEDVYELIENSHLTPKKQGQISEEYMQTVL
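HEK 293 cells stably expressing TSHR and a modified CNG channel, with CNG-only parental cells as counterscreen, were preloaded 60 min at room temperature with membrane potential dye containing 100 uM RO 20-1724. Compound exposure was 30 min, and depolarization was read as fluorescence at 590 nm.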
ALOX15 inhib: qHTS Assay for Inhibitors of 15-hLO (15-human lipoxygenase); hit rate 1.4% among 74,000; purified 15hLO-1, xylenol orange hydroperoxide absorbance; AID 887, 2007; Potency, µM (series often up to 57.1 µM), for the others: at the highest dose activity change, negative = inhibition, actives largely listed as inhibitors; note: % is set by controls: 0 for no effect and ±100 for the full control effect; nearly all actives have a fitted effect of over 55% in size
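Purified human 15hLO-1 (40 nM final) in 25 mM Hepes pH 7.5, 0.01% Triton X-100 was preincubated with compound 15 min at room temperature, then reacted 6 min with 50 uM arachidonic acid; hydroperoxide detected by Fe-XO, 573/405 nm absorbance ratio.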
Tau fil binding: qHTS Assay for Tau Filament Binding; recombinant tau filaments, thioflavin S fluorescence, 15 h; filaments grown with octadecylsulfate alongside compound; Potency, µM (series often up to 57.1 µM), without a hit: at the top dose activity change, negative = inhibition; AID 596, 2007; hit rate 2% among 71,000;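 note: % is set by controls: 0 for no effect and ±100 for the full control effect; actives lower thioflavin S fluorescence by blocking filaments or displacing dye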
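Read-out: ThS fluorescence, 450 nm excitation/510 nm emission; lower signal marks blocked filament formation or displaced dye. Tau at 1 uM with 30 uM ODS, 10 uM ThS, 5 mM DTT, 100 mM NaCl, 10 mM HEPES pH 7.4; 15 h, 37 C.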
Bst PK mod: Pyruvate Kinase | hit rate 1.2% among 51,000 | Potency, µM | purified pyruvate kinase, luminescence ATP production; ribose 5-phosphate activator present at AC10; in the data active = potency below about 11 µM; inconclusive = mostly about 12 µM to 25 µM;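 the screen sought inhibitors and activators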;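 note: scaled between full activation by ribose 5 phosphate and full inhibition by luteolin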
FLuc inh: qHTS Assay for Inhibitors of Firefly Luciferase; Luciferin 4-monooxygenase (Photinus pyralis), P08659; purified firefly luciferase, luminescence, 8 min; Potency, µM (series often up to 57.1 µM), for the others: at the highest dose activity change, negative = inhibition, actives largely listed as inhibitors; hit rate 2.2% among 72,000; AID 411, 2009; note: % is set by controls: 0 for no effect and ±100 for the full control effect; nearly all actives have a fitted effect of over 40% in size
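Compounds were tested as concentration series (qHTS) against purified P. pyralis luciferase with luciferin and 10 uM ATP in 50 mM imidazole pH 7.2, 50 mM KCl, 7 mM MgCl2, 0.01% Tween 20, 0.05% BSA. Luminescence was read after 8 min at ambient temperature.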
* = called active by the depositor; i = inactive; u = inconclusive; x = no result shown; ! = repeats disagree; [ ] = dose if it differs, or a comment. This is a sample that favours compounds with a hit; in the whole collection about 7.8% have one here. Unless noted, calls come from the whole dose curve; as a rule, active = well fitted curve in the direction sought with a large enough effect; inconclusive = small, poorly fitted or top-dose-only effect, or another doubt; inactive = no such curve, though single readings can be large; an effect the other way counts as inactive or inconclusive. Potency is the fitted concentration of half-maximal effect.

SMILES	HEK293 cAMP ctrl	TSHR ag	ALOX15 inhib	Tau fil binding	Bst PK mod	FLuc inh
CC1(C)NC(=O)N(CC(O)Cn2nnc3ccccc32)C1=O (stereo not drawn)	x	x	x	x	>11	1%[25.5 µM]
O=c1ccc2c(OCCCCc3ccccc3)c3ccoc3cc2o1	25µM*	u	-3%	11%	x	-2%
Cc1ccc(-c2nnn(CC(=O)N(CC(=O)NCc3ccccc3)c3cccc(C)c3C)n2)o1	14%	-35%	u	6%	4.4*	-2%
C/C(N)=C(/C#N)C(=O)CSc1nnc(Nc2c(C)cccc2C)s1	5%	-1%	-20%	8%	u	0%
CCOC(=O)C1=C(C)N=c2s/c(=C\c3cccn3C)c(=O)n2C1c1cccc(OC)c1OC (stereo not drawn)	7%	-1%	-10%	29%	x	0%
COc1ccc(C(=O)Cn2nnc(-c3cccs3)n2)cc1	27%	-4%	6%	-1%	x	-19%
Nc1ccccc1-c1nc2ccccc2[nH]1	-3%	-22%	7%	-1%	x	u
Cc1cc(C)n(-c2nc(NCC(C)O)c3c4c(sc3n2)CCCC4)n1 (stereo not drawn)	24%	16%	60%	0%	i	-6%
Cc1csc(=O)n1CCC(=O)O	12%	1%	12%	-4%	>57	0%
Fc1ccc(-n2[nH]nnc2=S)cc1N1CCCC1	15%	0%	25µM*	-17%	>57	-4%
Cc1cc(C(=O)OCC(=O)N2CCN(C(=O)c3ccco3)CC2)c(C)n1-c1ccc(F)cc1	17%	x	3%	10%	>57	2%
O=C(Nn1cnnc1)c1cc(-c2ccccn2)nc2ccccc12	0%	-7%	9%	1%	x	-26%
CCCCC(=O)N(C)C	24%	8%	1%	2%	x	x
COc1ccc(Oc2ncc3nc(C)c(=O)n(CCc4ccccc4)c3n2)cc1	u	u	9%	1%	x	0%[11.4 µM]
C[C@@H](C(=O)NCCF)[C@H]1C[C@]1(C)[C@H](NC(=O)OCc1ccccc1)c1ccccc1	16µM*	u	x	-10%	x	x
O=C(c1cccc2c1-c1ccccc1/C2=N/O)N1CCCCC1	13µM*	u	-12%	-1%	x	-1%
Cc1ccc(Cl)cc1	9%	-8%	-5%	4%	x	x
O=C(NCc1ccco1)C1CCCN(S(=O)(=O)c2ccc(-n3cnnn3)cc2)C1 (stereo not drawn)	20µM*	u	23%	-5%	>57	4%
COCn1c(-c2ccc(OC)c(OC)c2)nc2ccccc21	7%[11.4 µM]	23%[11.4 µM]	-2%[11.4 µM]	-3%[11.4 µM]	x	16µM*
CCOC(=O)C1=C(c2ccccc2)N=C2SCC(=O)N2C1c1ccc2c(c1)OCO2 (stereo not drawn)	9%	2%	-8%	21%	x	-3%
CCCCSC1=C(C#N)C(c2ccccc2C)C(C(=O)OCC)C(=O)N1 (stereo not drawn)	17%	-2%[11.4 µM]	u	-4%	x	0%
CCCN1CCN(CCCNC(=O)C2CCCN(c3nc4ccc(OCC)cc4s3)C2)CC1 (stereo not drawn)	-3%	-1%	-8%	62%	i	7.9µM*
CNc1ncnc2ccc(-c3ccccc3C)cc12	2µM*	u	-4%	-9%	x	2%[2.29 µM]
CC(NC(=O)COC(=O)CCNC(=O)c1ccco1)C12CC3CC(CC(C3)C1)C2 (stereo not drawn)	-1%	13%	-1%	-5%	>57	3%
CC12C=C(/C=C/CCc3ccco3)C(C)(C1)C(CCc1ccco1)CC2=O (stereo not drawn)	1%[11.4 µM]	-5%[11.4 µM]	u	x	x	x
SMILES	HEK293 cAMP ctrl	TSHR ag	ALOX15 inhib	Tau fil binding	Bst PK mod	FLuc inh
Cc1ccc2cc(CN(Cc3ccc4c(c3)OCO4)Cc3nnnn3Cc3ccco3)c(=O)[nH]c2c1C	u	u	25µM*	41%	>57	-13%
O=C(c1cc(C(F)(F)F)cc(C(F)(F)F)c1)N1CCC2(CC1)CN(c1ccccn1)C2	5%	2%	u	13%	x	-2%[11.4 µM]
CCCCn1c(NC(=O)CC)c(C#N)c2nc3ccccc3nc21	25µM*	u	-7%	406%	x	-3%
S=C(Nc1ccccc1)Nc1ccccc1C#Cc1ccccc1	17%	12%	x	-12%	x	x
COc1ccc(-c2cc(C(=O)N3CCOCC3)c3cc(C)ccc3n2)cc1	4%	0%	-7%	-24%	x	u
COc1ccc(OC)c(CCNC(=O)CS(=O)(=O)Cc2nc(-c3ccccc3C)oc2C)c1	16µM*	u	-17%	15%	>57	2%
C=C(CO)[C@H]1Cc2c(ccc3c2O[C@H]2COc4cc(OC)c(OC)cc4[C@@H]2C3=O)O1	30%	21%	x	u	x	1%[11.4 µM]
CN1CCc2c(sc3c2c(=O)n(-c2ccccc2)c2nnc(SCc4ccccc4F)n32)C1	6%	4%	u	13µM*	>57	-1%
CCc1ccc(N2CSC3=C(C#N)C(c4cccs4)CC(=O)N3C2)cc1 (stereo not drawn)	15%	12%	u	u	>57	-20%
O=C(Nc1nc2ccccc2[nH]1)c1ccc(F)cc1	11%	0%	4%	-2%	3.1*	3.2µM*
CO[C@H]1/C=C/O[C@@]2(C)Oc3c(C)c(O)c4c(O)c(c5c(c4c3C2=O)NC2(CCN(CC(C)C)CC2)N=5)=NC(=O)/C(C)=C\C=C\[C@H](C)[C@H](O)[C@@H](C)[C@@H](O)[C@@H](C)[C@H](OC(C)=O)[C@@H]1C	-87%	u	u	0.4µM*	x	x
CC(C)(C)N1C(=O)[C@H]2[C@H]3[C@H](O)[C@H](O)C/C(=N/NC(=O)OCc4ccccc4)[C@H]3CC[C@@H]2C1=O	-3%[11.4 µM]	-5%[11.4 µM]	6%[11.4 µM]	x	x	0%[11.4 µM]
Cc1cc(N2CCCCC2)n2ncc(-c3ccc(Cl)cc3)c2n1	3%	1%	-2%	-10%	i	13µM*
CCOc1cc(C(=O)OCc2ccc(C(=O)OC)o2)cc(Br)c1OC	32µM*	u	-1%	23%	>57	1%
O=c1c2ccccc2nc2n1CCCCC2	-4%	-1%	10%	6%	>57	1%
Nc1ncnc2oc(-c3ccco3)c(-c3ccco3)c12	12%	-15%	2.5µM*	8%	x	-4%
Fc1ccc(Cn2nnnc2CN2CCN(C3CCCCC3)CC2)cc1	10µM*	u	2%	2%	>57	-39%
O=C(Nc1cccnc1)c1cnn2cccnc12	0%	-1%	2%	-1%	>57	0%
